Bioassay records deposited in PubChem by The Scripps Research Institute Molecular Screening Center.
MITF primary: blocks human microphthalmia-associated transcription factor; O75030; AlphaScreen MITF homodimerization, bead proximity signal; inhibition, % at 2.6 µM; hit rate 0.91% among 650,000; AID 1259374; in the data active = inhibition above about 50%;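 also: 0% = vehicle wells with protein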
TEAD-YAP block: TEAD-YAP interaction inhibition; HEK-TIYL cells, TEAD-Gal4/YAP UAS-luciferase luminescence; inhibition, % at 9.12 µM; hit rate 1.4% among 640,000; AID 1259422; in the data active = inhibition above about 32%;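 also: 0% = median of test compound wells and 100% = reference inhibitor wells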
FBW7 act: activators of human E3 ligase FBW7; Q969H0; AlphaScreen FBW7–phospho-cyclin E peptide binding, activator screen; normalized activity (activation), % at 26.1 µM; hit rate 0.13% among 650,000; AID 1259310; in the data active = normalized activity above about 1.9%;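 also: purified mutant Fbw7 with reduced substrate affinity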
GPR151 activ: human GPR151 activation; PathHunter beta-arrestin GPR151 cells, luminescence; hit rate 1% among 650,000; Q8TDV0; activation, % at 11.2 µM; in the data active = activation above about 4.9%;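 also: 0% = median of compound wells and 100% = cells with positive control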
GPR151 conf act: confirmation of human GPR151 activators; shares compounds with GPR151 activ; GPR151 PathHunter beta-arrestin cells, luminescence, 90 min; % of EA-reagent control over plate median; activation, % at 11.2 µM; 6,700 tested, under 10 active; AID 1508609;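 active = mean percent activation across replicates above the confirmation screen cutoff of 4.91%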
GPR119 ag: GPR119 activation, counter-screen for GPR151 activators | activation, % at 11.2 µM | hit rate 0.3% among 6,700 | GPR119 PathHunter beta-arrestin cells, luminescence, 90 min; 0 = compound-well median, 100 = enzyme-acceptor control | shares compounds with GPR151 activ;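 active = mean percent activation in the counterscreen above 29.09%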;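 also: counterscreen on off-target GPR119 to flag nonselective hits from the GPR151 activator screen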
Target sequence (Q8TDV5 whole entry, looked up): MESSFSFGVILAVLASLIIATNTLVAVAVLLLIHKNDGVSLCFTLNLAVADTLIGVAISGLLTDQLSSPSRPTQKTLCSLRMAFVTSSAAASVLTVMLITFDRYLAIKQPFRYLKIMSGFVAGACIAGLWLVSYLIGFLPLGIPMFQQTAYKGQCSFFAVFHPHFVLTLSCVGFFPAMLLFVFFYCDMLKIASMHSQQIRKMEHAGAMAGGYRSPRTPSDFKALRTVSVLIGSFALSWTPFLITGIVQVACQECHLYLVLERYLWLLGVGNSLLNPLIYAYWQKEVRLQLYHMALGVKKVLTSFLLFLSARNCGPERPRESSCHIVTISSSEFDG
Starred values were filed as active, the others as inactive. Shown are actives, neighbours in structure and some others; about 3.5% of the full set was active somewhere.

COc1ccccc1S(=O)(=O)Cc1ccc(C(=O)N2CCOCC2)o1 was read as MITF primary -7.4, TEAD-YAP block -17.4, FBW7 act 0.2, GPR151 activ 46.2*, GPR151 conf act 0.1 and GPR119 ag 6.0.
`Cc1sc(NC(=O)/C=C\C(=O)O)nc1-c1ccccc1` gave MITF primary 2.8, TEAD-YAP block 1.6, FBW7 act 0.2, GPR151 activ 6.9*, GPR151 conf act 1.2 and GPR119 ag 20.1.
For COC(=O)Cc1c(C)c2ccc(OCC(=O)Nc3ccc(Cl)cc3F)cc2oc1=O the results were MITF primary 16.4, TEAD-YAP block 2.2, FBW7 act 0.2 and GPR151 activ -0.9.
Screening O=C(CSc1cc(-c2ccccc2)ncn1)Nc1ccc2c(c1)OCCO2 returned MITF primary 0.5, TEAD-YAP block 1.2, FBW7 act 0.0 and GPR151 activ -0.4.
CC(C)(C)c1csc(NC(=O)c2cccc(F)c2)n1 was read as MITF primary -11.1, TEAD-YAP block -44.8, FBW7 act 0.0 and GPR151 activ 3.2.
CCOc1cc(C(Nc2cccnc2)c2ccc3cccnc3c2O)ccc1O (stereo not drawn) was read as MITF primary 4.7, TEAD-YAP block -2.3, FBW7 act -0.1 and GPR151 activ 2.3.
Screening CCOc1ccc(S(=O)(=O)NC2CCCCC2)cc1 returned MITF primary 12.4, TEAD-YAP block 3.8, FBW7 act 0.2, GPR151 activ 5.3*, GPR151 conf act -0.8 and GPR119 ag -5.7.
`N#Cc1ccc(NC(=O)COC(=O)C2COc3ccccc3O2)cc1` (stereo not drawn) gave MITF primary 1.8, TEAD-YAP block 1.6, FBW7 act 0.2, GPR151 activ 7.8*, GPR151 conf act 0.4 and GPR119 ag 1.4.
For COc1ccc2[nH]c3c(=O)n(CCCC(=O)Nc4ccccc4)c(=S)[nH]c3c2c1 the results were MITF primary -1.3, TEAD-YAP block 3.2, FBW7 act -0.2, GPR151 activ 7.7*, GPR151 conf act -0.7 and GPR119 ag -6.7.
Screening CCOC(=O)COc1ccc2c(=O)c(-c3ccccc3F)c(C)oc2c1 returned MITF primary 0.4, TEAD-YAP block -0.3, FBW7 act -0.1, GPR151 activ 6.2*, GPR151 conf act -0.7 and GPR119 ag -3.2.
Screening O=C1CCCN1CCCNc1nc(Nc2ccc(N3CCOCC3)cc2)nc2c1ncn2CCN1CCCC1=O returned MITF primary -3.4, TEAD-YAP block -2.0, FBW7 act -0.1, GPR151 activ 10.5*, GPR151 conf act -0.1 and GPR119 ag -4.8.
`Cc1nccn1CC(O)COc1cccc2ccccc12` (stereo not drawn) gave MITF primary 1.7, TEAD-YAP block 11.1, FBW7 act -0.3 and GPR151 activ 0.4.
CN(C)c1cccc(Nc2ncc(-c3ccsc3)n3ccnc23)c1 was read as MITF primary 15.8, TEAD-YAP block -62.5, FBW7 act 0.1 and GPR151 activ 0.4.
`CCOC(=O)N1CCN(Cc2cc(=O)oc3ccc(OC)cc23)CC1` gave MITF primary 11.9, TEAD-YAP block -22.9, FBW7 act 0.0, GPR151 activ 14.2*, GPR151 conf act -0.3 and GPR119 ag 0.6.
For CC(NCC(C)(C)CN(C)C)C(=O)Nc1ccccc1 (stereo not drawn) the results were MITF primary 5.7, TEAD-YAP block 4.5, FBW7 act -0.1, GPR151 activ 7.0*, GPR151 conf act 0.9 and GPR119 ag 2.7.
Screening CC1CCCCN1Cc1c(C#N)c2ccccc2n1C (stereo not drawn) returned MITF primary -13.5, TEAD-YAP block -1.1, FBW7 act -0.3 and GPR151 activ 2.5.
`O=C(NCCCNCCCNC(=O)/C(=N/O)c1ccccc1)/C(=N/O)c1ccccc1` gave MITF primary 10.4, TEAD-YAP block -6.4, FBW7 act 0.1, GPR151 activ 5.4*, GPR151 conf act 0.1 and GPR119 ag 3.8.
Screening COc1ccc(-n2nc(C(=O)N3CCCC(C)C3)c3ccccc3c2=O)cc1 (stereo not drawn) returned MITF primary -7.4, TEAD-YAP block -1.4, FBW7 act -0.1 and GPR151 activ -0.3.
Screening COC(=O)C1=CN(C)C=C(C(=O)OC)C1c1ccc(OCc2ccccc2)c(OC)c1 returned MITF primary -4.9, TEAD-YAP block -18.5, FBW7 act -0.1 and GPR151 activ 2.5.
`COc1ccc(C(=O)CC2(O)C(=O)N(C(C)C)c3ccccc32)cc1` (stereo not drawn) gave MITF primary -17.4, TEAD-YAP block -3.5, FBW7 act 0.1, GPR151 activ 11.6*, GPR151 conf act -0.1 and GPR119 ag -9.1.
Screening CCOc1cccc2cc(-c3csc(Nc4ccccc4C(F)(F)F)n3)c(=O)oc12 returned MITF primary 9.6, TEAD-YAP block -5.2, FBW7 act 0.1, GPR151 activ 8.1*, GPR151 conf act 0.5 and GPR119 ag 4.3.
Screening COCCNCCCOc1ccc(C)cc1[N+](=O)[O-] returned MITF primary 30.5, TEAD-YAP block -0.9, FBW7 act -0.1, GPR151 activ 7.3*, GPR151 conf act -0.9 and GPR119 ag -8.8.
For CCOC(=O)CN1C(=O)N[C@@H](c2ccc(Br)cc2)C(C(=O)OC)=C1C the results were MITF primary 13.2, FBW7 act 0.6, GPR151 activ 5.0*, GPR151 conf act 1.2 and GPR119 ag 13.8.
Screening Cc1ccc(-n2nnc3c(=O)n(CC#N)cnc32)cc1C returned MITF primary -13.4, TEAD-YAP block -6.6, FBW7 act 0.6 and GPR151 activ -1.5.
Screening CC1=C(C(=O)Nc2ccccc2F)C(c2ccc(C)cc2)C2=C(CCCC2=O)N1 (stereo not drawn) returned MITF primary 17.6, TEAD-YAP block -12.5, FBW7 act 0.9 and GPR151 activ 1.1.
`COc1ccc(CN2CCOCC2)c(OC)c1` gave MITF primary -3.4, TEAD-YAP block 2.3, FBW7 act -0.3 and GPR151 activ 0.0.
For CCC(=O)Nc1nc(-c2cccc(Br)c2)cs1 the results were MITF primary -17.8, TEAD-YAP block -34.7, FBW7 act -0.1 and GPR151 activ 0.1.
`Cc1cnc(NCCCN2CCCC2=O)nc1Nc1ccc(Oc2ccccc2)cc1` gave MITF primary 17.9, TEAD-YAP block -9.7, FBW7 act -0.2 and GPR151 activ 4.4.
`O=C(CSCc1ccc([N+](=O)[O-])cc1)N1CCN(c2cccc(Cl)c2)CC1` gave MITF primary 6.9, TEAD-YAP block -0.6, FBW7 act -0.3, GPR151 activ 12.8*, GPR151 conf act -0.4 and GPR119 ag -9.5.
`COc1cc(C(=O)NC(c2cccs2)c2cc(Cl)c3cccnc3c2O)cc(OC)c1OC` (stereo not drawn) gave MITF primary 11.9, TEAD-YAP block 12.5, FBW7 act 0.7 and GPR151 activ -1.8.
